In the supplement of paper PMC7261846:
Where a name gives a salt, the structure may show the parent alone. ± gives the uncertainty stated by the source.

System: Candida albicans SNY425 biofilm
Assay: biofilm OD600 with compound plus antifungal (OD600 (absorbance)); higher = more biofilm remaining
[1] = assay detail: disruption of 24-h mature biofilm (compound + antifungal for a second 24 h)
[2] = assay detail: sustained inhibition (compound + antifungal during 90-min adherence and 24-h growth)

Row | Compound | biofilm OD600 [1] | biofilm OD600 [2]
1 | CSCCC(C=O)NC(=O)C(CC(C)C)NC(=O)[C@H](CC(C)C)NC(C)=O (stereo not given in full) [Calpain Inhibitor II (ALLM)] + CC[C@H](C)C[C@H](C)CCCCCCCCC(=O)N[C@H]1C[C@@H](O)[C@@H](NCCN)NC(=O)[C@@H]2[C@@H](O)CCN2C(=O)[C@H]([C@H](O)CCN)NC(=O)[C@H]([C@H](O)[C@@H](O)c2ccc(O)cc2)NC(=O)[C@@H]2C[C@@H](O)CN2C(=O)[C@H]([C@@H](C)O)NC1=O [caspofungin] (first compound 12.5 µM) | 0.249 ± 0.0042 | 0.178 ± 0.0059
2 | CCCCC[C@H](CC(=O)NO)C(=O)N[C@H](C(=O)N1CCC[C@H]1CO)C(C)C [Actinonin] + CC[C@H](C)C[C@H](C)CCCCCCCCC(=O)N[C@H]1C[C@@H](O)[C@@H](NCCN)NC(=O)[C@@H]2[C@@H](O)CCN2C(=O)[C@H]([C@H](O)CCN)NC(=O)[C@H]([C@H](O)[C@@H](O)c2ccc(O)cc2)NC(=O)[C@@H]2C[C@@H](O)CN2C(=O)[C@H]([C@@H](C)O)NC1=O [caspofungin] (first compound 12.5 µM) | 0.263 ± 0.021 | 0.182 ± 0.0058
3 | CC1CNc2c(cccc2S(=O)(=O)N[C@@H](CCCNC(=N)N)C(=O)N2CC[C@@H](C)C[C@@H]2C(=O)O)C1 (stereo not given in full) [Argatroban] + CC[C@H](C)C[C@H](C)CCCCCCCCC(=O)N[C@H]1C[C@@H](O)[C@@H](NCCN)NC(=O)[C@@H]2[C@@H](O)CCN2C(=O)[C@H]([C@H](O)CCN)NC(=O)[C@H]([C@H](O)[C@@H](O)c2ccc(O)cc2)NC(=O)[C@@H]2C[C@@H](O)CN2C(=O)[C@H]([C@@H](C)O)NC1=O [caspofungin] (first compound 12.5 µM) | 0.285 ± 0.017 | 0.182 ± 0.0063
4 | CC1(C)C[C@@H]1C(=O)N/C(=C\CCCCSC[C@H](N)C(=O)O)C(=O)O [Cilastatin] + OC(Cn1cncn1)(Cn1cncn1)c1ccc(F)cc1F [fluconazole] (first compound 12.5 µM) | 0.271 ± 0.011 | 0.162 ± 0.012
5 | CCCC[C@@H](C=O)NC(=O)OC(C)(C)C + OC(Cn1cncn1)(Cn1cncn1)c1ccc(F)cc1F [fluconazole] (first compound 12.5 µM) | 0.243 ± 0.0054 | 0.117 ± 0.0068
6 | CCCC[C@@H](C=O)NC(=O)OC(C)(C)C + C[C@@H]1[C@H](O)[C@@H](C)/C=C/C=C/C=C/C=C/C=C/C=C/C=C/[C@H](O[C@@H]2O[C@H](C)[C@@H](O)[C@H](N)[C@@H]2O)C[C@@H]2O[C@](O)(C[C@@H](O)C[C@@H](O)[C@H](O)CC[C@@H](O)C[C@@H](O)CC(=O)O[C@H]1C)C[C@H](O)[C@H]2C(=O)O [amphotericin B] (first compound 12.5 µM) | 0.259 ± 0.011 | 0.188 ± 0.0076
7 | CC(NC(=O)C(Cc1ccccc1)NC(=O)OCc1ccccc1)C(=O)CF (stereo not given) + CC[C@H](C)C[C@H](C)CCCCCCCCC(=O)N[C@H]1C[C@@H](O)[C@@H](NCCN)NC(=O)[C@@H]2[C@@H](O)CCN2C(=O)[C@H]([C@H](O)CCN)NC(=O)[C@H]([C@H](O)[C@@H](O)c2ccc(O)cc2)NC(=O)[C@@H]2C[C@@H](O)CN2C(=O)[C@H]([C@@H](C)O)NC1=O [caspofungin] (first compound 12.5 µM) | 0.3 ± 0.005 | 0.185 ± 0.0046
8 | N[C@H](C(=O)O)[C@@H]1CC(Cl)=NO1 [Acivicin] + OC(Cn1cncn1)(Cn1cncn1)c1ccc(F)cc1F [fluconazole] (first compound 4 µM) | 0.279 ± 0.0067 | 0.123 ± 0.0055
9 | CC(C)C[C@H](NC(=O)N[C@H](C(=O)N[C@@H](CCC(N)=O)C(=O)N[C@@H](C)C=O)[C@@H]1CCNC(=N)N1)C(=O)O [Elastatinal] + OC(Cn1cncn1)(Cn1cncn1)c1ccc(F)cc1F [fluconazole] (first compound 12.5 µM) | 0.249 ± 0.0066 | 0.16 ± 0.014
10 | CC[C@H](C)[C@H](N)C(=O)N1CCSC1 [P32/98 hemifumarate salt] + C[C@@H]1[C@H](O)[C@@H](C)/C=C/C=C/C=C/C=C/C=C/C=C/C=C/[C@H](O[C@@H]2O[C@H](C)[C@@H](O)[C@H](N)[C@@H]2O)C[C@@H]2O[C@](O)(C[C@@H](O)C[C@@H](O)[C@H](O)CC[C@@H](O)C[C@@H](O)CC(=O)O[C@H]1C)C[C@H](O)[C@H]2C(=O)O [amphotericin B] (first compound 12.5 µM) | 0.259 ± 0.014 | 0.181 ± 0.0051
